# Assay results taken from PMC11062922 (Nature Chemical Biology, 2023).
# Where two headings read alike, the source gives them in different places.
# Experiments:
# Set-up in all cases: species or system human, MV4-11 + K-562 + COLO205 + SK-N-BE2 + OVCAR-8
# COX5A = details: read-out: apparent Kd; compound concentrations: 100 nM and 1000 nM (sheet 'Samples'), CATDS: 5.4646770087593201E-2; n = 1
# CSNK1D = details: read-out: apparent Kd, compound concentrations: 100 nM and 1000 nM (sheet 'Samples'), n = 1
# CSNK1E = details: read-out: apparent Kd, compound concentrations: 100 nM and 1000 nM (sheet 'Samples'), n = 1
# DDR1 = details: read-out: apparent Kd, compound concentrations: 100 nM and 1000 nM (sheet 'Samples'), n = 1
# DDR2 = details: read-out: apparent Kd, compound concentrations: 100 nM and 1000 nM (sheet 'Samples'), n = 1
# DYRK1A = details: read-out: apparent Kd; compound concentrations: 100 nM and 1000 nM (sheet 'Samples'), CATDS: 4.6782776774364397E-2; n = 1
# ILK = details: read-out: apparent Kd; compound concentrations: 100 nM and 1000 nM (sheet 'Samples'), CATDS: 4.86206826406465E-2; n = 1
# JAK2 = details: read-out: apparent Kd; compound concentrations: 100 nM and 1000 nM (sheet 'Samples'), CATDS: 0.29618992494589602; n = 1
# MAPK10 = details: read-out: apparent Kd, compound concentrations: 100 nM and 1000 nM (sheet 'Samples'), n = 1
# MAPK14 = details: read-out: apparent Kd, compound concentrations: 100 nM and 1000 nM (sheet 'Samples'), n = 1
# MAPK8 = details: read-out: apparent Kd, compound concentrations: 100 nM and 1000 nM (sheet 'Samples'), n = 1
# MAPK9 = details: read-out: apparent Kd, compound concentrations: 100 nM and 1000 nM (sheet 'Samples'), n = 1
# MAPKAPK2 = details: read-out: apparent Kd, compound concentrations: 100 nM and 1000 nM (sheet 'Samples'), n = 1
# NLK = details: read-out: apparent Kd, compound concentrations: 100 nM and 1000 nM (sheet 'Samples'), n = 1
# RIPK2 = details: read-out: apparent Kd, compound concentrations: 100 nM and 1000 nM (sheet 'Samples'), n = 1
# CSNK1A1 = details: read-out: apparent Kd, compound concentrations: 100 nM and 1000 nM (sheet 'Samples'), n = 1
# DJA1 = test system: T1, DJA1; details: read-out: apparent Kd; compound concentrations: 100 nM and 1000 nM (sheet 'Samples'), CATDS: 7.1447025322651805E-2; n = 1
# T1 construct: gene DNAJA1
# MAPK11 = details: read-out: apparent Kd, compound concentrations: 100 nM and 1000 nM (sheet 'Samples'), n = 1
# NQO2 = details: read-out: apparent Kd; compound concentrations: 100 nM and 1000 nM (sheet 'Samples'), CATDS: 7.6337001924779102E-2; n = 1
# FLT3 = details: read-out: apparent Kd; compound concentrations: 100 nM and 1000 nM (sheet 'Samples'), CATDS: 0.137141810176551; n = 1
# MAP2K1 = details: read-out: apparent Kd; compound concentrations: 100 nM and 1000 nM (sheet 'Samples'), CATDS: 0.12402883868582899; n = 1
# MAP3K12 = details: read-out: apparent Kd; compound concentrations: 100 nM and 1000 nM (sheet 'Samples'), CATDS: 0.14214405219183901; n = 1
# PIK3C2A = details: read-out: apparent Kd; compound concentrations: 100 nM and 1000 nM (sheet 'Samples'), CATDS: 0.1177028048525; n = 1
# PLK1 = details: read-out: apparent Kd; compound concentrations: 100 nM and 1000 nM (sheet 'Samples'), CATDS: 0.134584248305568; n = 1
# MYLK3 = details: read-out: apparent Kd; compound concentrations: 100 nM and 1000 nM (sheet 'Samples'), CATDS: 0.254967092830167; n = 1
# PKN2 = details: read-out: apparent Kd; compound concentrations: 100 nM and 1000 nM (sheet 'Samples'), CATDS: 0.232185519076441; n = 1
# TP53RK = details: read-out: apparent Kd; compound concentrations: 100 nM and 1000 nM (sheet 'Samples'), CATDS: 0.27535936863047; n = 1
# RIPK3 = details: read-out: apparent Kd; compound concentrations: 100 nM and 1000 nM (sheet 'Samples'), CATDS: 4.8358331607940903E-2; n = 1
# GAK = details: read-out: apparent Kd; compound concentrations: 100 nM and 1000 nM (sheet 'Samples'), CATDS: 5.4860090777902201E-2; n = 1
# PIK3CA = details: read-out: apparent Kd; compound concentrations: 100 nM and 1000 nM (sheet 'Samples'), CATDS: 4.2523993136959801E-2; n = 1
# PIK3CD = details: read-out: apparent Kd; compound concentrations: 100 nM and 1000 nM (sheet 'Samples'), CATDS: 5.28736711934766E-2; n = 1
# PRKD2 = details: read-out: apparent Kd; compound concentrations: 100 nM and 1000 nM (sheet 'Samples'), CATDS: 3.2417406243743098E-2; n = 1
# PRKD3 = details: read-out: apparent Kd; compound concentrations: 100 nM and 1000 nM (sheet 'Samples'), CATDS: 3.0540590804978299E-2; n = 1
# TNIK = details: read-out: apparent Kd; compound concentrations: 100 nM and 1000 nM (sheet 'Samples'), CATDS: 3.1361492555590703E-2; n = 1
# PIP4K2C = details: read-out: apparent Kd; compound concentrations: 100 nM and 1000 nM (sheet 'Samples'), CATDS: 7.4110853975201799E-2; n = 1
compound,measurement,setting,value
Clc1ccc(-c2nn3ncccc3c2-c2ccnc(Nc3ccc4c(c3)OCCO4)n2)cc1 [GW829116X],potency estimated from few doses,COX5A,1390 nM
same,potency estimated from few doses,CSNK1D; CATDS: 7.5632586412137201E-2,637 nM
same,potency estimated from few doses,CSNK1E; CATDS: 5.2875216757628997E-2,1530 nM
same,potency estimated from few doses,DDR1; CATDS: 8.5854125332601505E-2,495 nM
same,potency estimated from few doses,DDR2; CATDS: 5.1047862039129102E-2,1710 nM
same,potency estimated from few doses,DYRK1A,2320 nM
same,potency estimated from few doses,ILK,2010 nM
same,potency estimated from few doses,JAK2,72.6 nM
same,potency estimated from few doses,MAPK10; CATDS: 6.7537775874855099E-2,815 nM
same,potency estimated from few doses,MAPK14; CATDS: 7.0110586320851001E-2,749 nM
same,potency estimated from few doses,MAPK8; CATDS: 5.7180888411163297E-2,1230 nM
same,potency estimated from few doses,MAPK9; CATDS: 0.15745137005687401,177 nM
same,potency estimated from few doses,MAPKAPK2; CATDS: 6.45632126081358E-2,904 nM
same,potency estimated from few doses,NLK; CATDS: 6.2213467797214997E-2,988 nM
same,potency estimated from few doses,RIPK2; CATDS: 7.3862527968221903E-2,670 nM
CCOc1nccc(-c2c(-c3ccc(F)cc3)ncn2C2CCNCC2)n1 [SB-249175],potency estimated from few doses,CSNK1A1; CATDS: 0.102503652768427,294 nM
same,potency estimated from few doses,CSNK1D; CATDS: 0.31219473795395603,16.6 nM
same,potency estimated from few doses,CSNK1E; CATDS: 0.18119769412776501,46.9 nM
same,potency estimated from few doses,DJA1,1630 nM
same,potency estimated from few doses,MAPK10; CATDS: 7.1245555578464306E-2,1660 nM
same,potency estimated from few doses,MAPK11; CATDS: 7.9204394656965396E-2,935 nM
same,potency estimated from few doses,MAPK14; CATDS: 0.21634918417803001,31.9 nM
same,potency estimated from few doses,MAPKAPK2; CATDS: 0.24140517483875701,25.8 nM
same,potency estimated from few doses,NQO2,1130 nM
CC(C)(C)n1cnc2c(N)ncnc21 [SKF-97359],potency estimated from few doses,CSNK1A1; CATDS: 0.118789019342549,1870 nM
same,potency estimated from few doses,CSNK1D; CATDS: 0.12511674231417799,1680 nM
same,potency estimated from few doses,CSNK1E; CATDS: 0.10783492256042899,2330 nM
same,potency estimated from few doses,FLT3,1410 nM
same,potency estimated from few doses,MAP2K1,1710 nM
same,potency estimated from few doses,MAP3K12,1320 nM
same,potency estimated from few doses,PIK3C2A,1910 nM
same,potency estimated from few doses,PLK1,1460 nM
Fc1ccc(-c2ncn(CCCNCc3ccccc3)c2-c2ccncc2)cc1 [SB-210486],potency estimated from few doses,CSNK1A1; CATDS: 0.128304526213217,1360 nM
same,potency estimated from few doses,CSNK1D; CATDS: 0.26868989903925999,280 nM
same,potency estimated from few doses,CSNK1E; CATDS: 0.162916255761588,716 nM
same,potency estimated from few doses,MAPK14; CATDS: 0.19130895998185199,509 nM
same,potency estimated from few doses,MAPK9; CATDS: 0.114122400306413,2070 nM
same,potency estimated from few doses,MAPKAPK2; CATDS: 0.22954264686774201,363 nM
Cc1ccc(-c2cc3c(NC(=O)C4CC4)ncnc3o2)cc1 [GW819230X],potency estimated from few doses,CSNK1A1; CATDS: 0.241580521879566,2130 nM
same,potency estimated from few doses,MYLK3,1910 nM
same,potency estimated from few doses,PKN2,2320 nM
same,potency estimated from few doses,TP53RK,1650 nM
CN1CCC(n2cnc(-c3ccc(F)cc3)c2-c2ccnc(Nc3ccccc3)n2)CC1 [SB-236687],potency estimated from few doses,CSNK1A1; CATDS: 5.98984637657098E-2,341 nM
same,potency estimated from few doses,CSNK1D; CATDS: 0.13245154437339501,30.3 nM
same,potency estimated from few doses,CSNK1E; CATDS: 9.7404692081277694E-2,66.2 nM
same,potency estimated from few doses,MAPK10; CATDS: 9.1300875893450595E-2,79 nM
same,potency estimated from few doses,MAPK11; CATDS: 7.8830615244885299E-2,122 nM
same,potency estimated from few doses,MAPK14; CATDS: 0.23867511815935299,6.98 nM
same,potency estimated from few doses,MAPK8; CATDS: 4.9540433468536101E-2,1080 nM
same,potency estimated from few doses,MAPK9; CATDS: 8.0964581891509499E-2,112 nM
same,potency estimated from few doses,NLK; CATDS: 7.7822094948188494E-2,127 nM
same,potency estimated from few doses,RIPK2; CATDS: 6.8515245953885195E-2,196 nM
same,potency estimated from few doses,RIPK3,1330 nM
CCNc1nccc(-c2c(-c3ccc(F)cc3)ncn2C2CCN(C)CC2)n1 [SB-226605],potency estimated from few doses,CSNK1A1; CATDS: 6.4218500177313606E-2,54.1 nM
same,potency estimated from few doses,CSNK1D; CATDS: 0.15961937746466701,6.16 nM
same,potency estimated from few doses,CSNK1E; CATDS: 8.6582359742075399E-2,24.7 nM
same,potency estimated from few doses,DDR1; CATDS: 5.0291994189884899E-2,116 nM
same,potency estimated from few doses,DDR2; CATDS: 3.5910243594836001E-2,495 nM
same,potency estimated from few doses,GAK,87 nM
same,potency estimated from few doses,MAPK10; CATDS: 6.8740436071955194E-2,44.8 nM
same,potency estimated from few doses,MAPK11; CATDS: 3.4840518040238501E-2,589 nM
same,potency estimated from few doses,MAPK14; CATDS: 0.16984831376033699,5.38 nM
same,potency estimated from few doses,MAPK8; CATDS: 4.6835981276276903E-2,150 nM
same,potency estimated from few doses,MAPK9; CATDS: 9.88487925087526E-2,18 nM
same,potency estimated from few doses,MAPKAPK2; CATDS: 7.0385751931635404E-2,42 nM
same,potency estimated from few doses,PIK3CA,220 nM
same,potency estimated from few doses,PIK3CD,98.1 nM
same,potency estimated from few doses,PRKD2,939 nM
same,potency estimated from few doses,PRKD3,1520 nM
same,potency estimated from few doses,RIPK2; CATDS: 3.5796504024636501E-2,504 nM
same,potency estimated from few doses,TNIK,1210 nM
CN1CCC(n2cnc(-c3ccc(F)cc3)c2-c2ccnc(NC3CCNCC3)n2)CC1 [SB-229482],potency estimated from few doses,CSNK1A1; CATDS: 7.6615483507767895E-2,1760 nM
same,potency estimated from few doses,CSNK1D; CATDS: 0.231386526780439,127 nM
same,potency estimated from few doses,CSNK1E; CATDS: 0.20184204641009601,159 nM
same,potency estimated from few doses,MAPK10; CATDS: 9.5737343662475993E-2,810 nM
same,potency estimated from few doses,MAPK14; CATDS: 0.239197237832417,121 nM
same,potency estimated from few doses,MAPK9; CATDS: 0.10171878103733301,682 nM
same,potency estimated from few doses,MAPKAPK2; CATDS: 0.108564299414966,573 nM
same,potency estimated from few doses,NLK; CATDS: 8.6878607565958693E-2,1100 nM
same,potency estimated from few doses,PIP4K2C,2040 nM
